The values below come from PubChem BioAssay.

The source made the active and inactive calls. Unless noted, how the calls were made is not given here.

Test [1] is described as follows: HepG2 liver cancer cell viability effects, profiling panel, resazurin fluorescence, 24 h, PK04 Diversity Set (AID 1172). Further: test concentration not given here. The following applies: higher = more signal.
Test [2] can be described thus: basal S. cerevisiae growth modulation, no modifier, primary screen, OD600, strain BY4716, 24 h, basal condition (AID 1173). Conditions: OD600, 24 h, higher = more signal, called active from +8 up or from −8 down.
Test [3] in a line: MM1S myeloma cell viability, profiling panel, resazurin fluorescence, basal, 24 h, PK04 Diversity Set (AID 1174). Further: test concentration not given here. The following applies: higher = more signal, called active from +8 up or from −8 down.
Test [4] addresses Dihydroorotate dehydrogenase (quinone), mitochondrial (Plasmodium falciparum (isolate 3D7)) (UniProt Q08210). The test is described as follows: PfDHODH enzyme inhibitors, primary screen, biochemical, C-terminal His tag, absorbance 600 nm (AID 1175).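 Further: recombinant parasite enzyme with a five histidine tag at its C terminus; test concentration not given here.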 The following applies: DCIP absorbance 600 nm, higher = more signal, called active from +8 up or from −8 down.
Test [5] in a line: P. aeruginosa biofilm formation inhibitors, primary screen, strain PAO1, LB-PBS medium, absorbance 600 nm (AID 1176). Further: test concentration not given here. Conditions: P. aeruginosa PAO1 growth/biofilm, A600, 12 h; higher = more signal.
Test [6] can be described thus: S. cerevisiae RM11-1a growth modifiers, primary screen, strain RM11-1a, OD600, basal, 24 h (AID 1177).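 Further: cultures grown under basal conditions with no added stressor; test concentration not given here.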 Conditions: OD600, 24 h, higher = more signal, called active from +8 up or from −8 down.
Test [7] in a line: E. coli acrAB mutant growth effects, primary screen, E. coli filamentation inducers, strain DRC39, OD650, 24 h (AID 1178).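 Further: growth measured as culture turbidity by optical density at 650 nm; test concentration not given here.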 Conditions: higher = more signal, called active from +8 up or from −8 down.
Test [8] is described as follows: E. coli acrAB mutant growth effects, primary screen, E. coli filamentation inducers, strain DRC39, OD650, 48 h (AID 1179).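 Further: screen aims at cell division blockers that make cells filament.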 Conditions: E. coli DRC39 delta-acrAB growth, higher = more signal, called active from +8 up or from −8 down.
Test [9] in a line: RPMI8226 myeloma cell viability, profiling panel, resazurin fluorescence, basal, 24 h, PK04 Diversity Set (AID 1180).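 Further: RPMI8826 multiple myeloma cell line at 5000 cells per well; test concentration not given here.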 The following applies: higher = more signal.
Test [10] has as its target E3 ubiquitin-protein ligase XIAP (Homo sapiens) (UniProt P98170). Briefly: XIAP binders, primary screen, biophysical, small-molecule microarray, fluorescence 635 nm (AID 1181).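 Further: score merges 667 nm emission and signal to noise over triplicate slides.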 The following applies: small-molecule microarray binding, higher = more signal.

Sequence of E3 ubiquitin-protein ligase XIAP (Homo sapiens) (P98170 whole entry, looked up): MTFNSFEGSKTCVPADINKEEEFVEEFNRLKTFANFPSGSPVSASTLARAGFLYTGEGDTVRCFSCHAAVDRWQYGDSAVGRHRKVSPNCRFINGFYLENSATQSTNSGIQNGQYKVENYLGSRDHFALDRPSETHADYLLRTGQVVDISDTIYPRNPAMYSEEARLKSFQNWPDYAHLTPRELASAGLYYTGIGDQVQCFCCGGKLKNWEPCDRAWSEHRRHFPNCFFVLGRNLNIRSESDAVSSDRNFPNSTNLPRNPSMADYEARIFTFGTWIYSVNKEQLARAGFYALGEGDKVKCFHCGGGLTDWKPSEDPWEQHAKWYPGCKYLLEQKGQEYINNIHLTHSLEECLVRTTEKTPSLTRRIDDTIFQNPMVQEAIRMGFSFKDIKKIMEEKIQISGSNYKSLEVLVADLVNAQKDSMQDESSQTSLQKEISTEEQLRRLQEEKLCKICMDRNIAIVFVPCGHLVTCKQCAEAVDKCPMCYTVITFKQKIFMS
Sequence of Dihydroorotate dehydrogenase (quinone), mitochondrial (Plasmodium falciparum (isolate 3D7)) (Q08210 whole entry, looked up): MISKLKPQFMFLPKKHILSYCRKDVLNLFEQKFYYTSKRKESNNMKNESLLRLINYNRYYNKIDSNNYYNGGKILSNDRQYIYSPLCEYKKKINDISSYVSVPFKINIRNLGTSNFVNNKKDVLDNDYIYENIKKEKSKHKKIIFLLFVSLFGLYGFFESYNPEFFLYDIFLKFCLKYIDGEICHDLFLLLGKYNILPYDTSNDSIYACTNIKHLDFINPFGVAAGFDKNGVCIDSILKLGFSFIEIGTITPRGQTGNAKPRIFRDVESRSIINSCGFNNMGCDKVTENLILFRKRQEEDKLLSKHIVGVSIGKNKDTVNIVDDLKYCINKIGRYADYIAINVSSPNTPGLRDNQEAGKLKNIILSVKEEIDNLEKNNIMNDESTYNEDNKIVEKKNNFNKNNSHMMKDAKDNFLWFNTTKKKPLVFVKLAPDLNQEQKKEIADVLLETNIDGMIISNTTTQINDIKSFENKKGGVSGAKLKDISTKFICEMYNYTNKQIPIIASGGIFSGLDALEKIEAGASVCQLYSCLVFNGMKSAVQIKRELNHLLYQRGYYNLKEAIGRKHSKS

On to `CO[C@@H]1COC(=O)CC=C[C@@H](C)COC(=O)[C@H](COCc2ccccc2)NC(=O)CC=C[C@H]1C`, for which the z-score in test [1] was -0.466; in test [2], -0.591 (inactive); in [3], 0.579 (inactive); in test [5], -0.969 (inactive); in test [6], 0.158 (inactive); in test [7], 0.489 (inactive). The z-score in test [8] is -0.0248 (inactive); in test [9] it was 0.783. The composite z-score in test [4] was 0.777 (inactive); in test [10], 0.122.

As for `COc1ccc(O[C@H]2C=C[C@@H](c3ccccc3)O[C@@H]2COC(=O)CCC(C)=NOC[C@@H](C)[C@H](OCc2ccccc2)C(C)C)cc1`, the z-score in test [1] was 0.85; in test [2] it was 0.445 (inactive); in test [3], 0.24 (inactive); in test [5], -0.598 (inactive); in test [6], 0.659 (inactive); in test [7] it was 0.394 (inactive). For the same compound, the z-score in test [8] is -0.9 (inactive); in [9], 0.0668. For the same compound, the composite z-score in test [4] was -0.926 (inactive); in test [10] it was 0.552.

Turning to `CCCNC(=O)[C@@H]1c2ccccc2C(=O)N(Cc2ccccc2Cl)[C@H]1c1ccc(CO)cc1`, the z-score in [1] is 1.44; in test [2] it was -0.768 (inactive); in test [3], 0.496 (inactive); in test [5], -0.217 (inactive); in test [6], 0.251 (inactive); in test [7], 0.812 (inactive). Moreover, the results for the z-score in test [8] and in test [9] were 0.829 (inactive) and 1.45, respectively. Also, the figures for the composite z-score in [4] and in [10] were -0.227 (inactive) and -0.078, respectively.

Take `CCCCC(=C=CC[C@H](O)c1ccccc1OCCO)C[C@H](O)COCc1ccccc1`: the z-score in test [1] was -0.325; in [2] it was -1.18 (inactive); in test [3], -0.505 (inactive); in test [5], 0.637 (inactive); in test [6], -0.0076 (inactive); in [7], 0.156 (inactive). In addition, the z-score in test [8] was 0.0347 (inactive); in test [9] it was -0.276. Further, the composite z-score in test [4] is -2.89 (inactive); in test [10], -0.0062.

With `O=C1[C@H]2[C@H]3[C@H](O)[C@H](O)CC(=NOCc4ccccc4)[C@@H]3CC[C@H]2C(=O)N1Cc1ccccc1`, the z-score in test [1] is 1.38; in test [2], -0.148 (inactive); in test [3] it was 0.85 (inactive); in test [5] it was -0.377 (inactive); in [6], -0.118 (inactive); in [7], 0.16 (inactive). The z-score in test [8] is 0.71 (inactive); in [9], 1.17. Also, the composite z-score in test [4] was -0.0807 (inactive); in test [10] it was 0.0512.

In the case of `COC(=O)[C@]1(CO)N=C(c2ccc(OCCCO)cc2)O[C@@H]1c1ccccc1N=[N+]=[N-]`, the z-score in test [1] is -0.318; in test [2], -0.114 (inactive); in test [3] it was -0.198 (inactive); in test [5], 0.205 (inactive); in test [6], -0.709 (inactive); in [7], -0.131 (inactive). Besides, the figures for the z-score in test [8] and in [9] were 0.57 (inactive) and -0.459, respectively. In addition, the composite z-score in test [4] is 0.482 (inactive); in test [10] it was 0.964.

As for `O=C1O[C@@H](c2ccccc2)[C@@H](c2ccccc2)N2[C@@H](c3ccccc3OCCO)[C@]3(C(=O)Nc4ccc(C#CCCO)cc43)[C@@H](C(=O)O)[C@H]12`, the z-score is -0.307 in test [1]; -1.28 (inactive) in test [2]; 0.649 (inactive) in test [3]; -0.681 (inactive) in test [5]; -0.282 (inactive) in [6]; 0.0701 (inactive) in [7]. Further, the z-score in test [8] was -0.781 (inactive); in test [9], 0.183. In addition, the composite z-score is -2.05 (inactive) in [4] and 0.32 in [10].

Take `O=C1C[C@@H](O)[C@@H](O)[C@@H]2[C@@H]3C(=O)N(c4cccc(Oc5ccccc5)c4)C(=O)[C@@H]3CC[C@@H]12`: the z-score was -0.165 in [1]; -0.208 (inactive) in test [2]; 0.207 (inactive) in [3]; -0.708 (inactive) in test [5]; -0.25 (inactive) in [6]; -0.65 (inactive) in test [7]. For the same compound, the z-score in test [8] is -0.644 (inactive); in test [9], -0.0298. Also, the composite z-score in [4] is -0.453 (inactive); in test [10] it was -0.102.

For `CCN1C(=O)[C@H]2[C@H]3[C@H](O)[C@H](O)CC(=NOC(C)CN4CCCCc5nc(C)c(C)cc54)[C@@H]3CC[C@H]2C1=O` (stereo not given in full), the z-score in [1] was -1.3; in test [2], -0.0913 (inactive); in test [3] it was -0.669 (inactive); in [5], -0.418 (inactive); in test [6], 0.002 (inactive); in test [7], 0.538 (inactive). Also, the z-score in [8] was 1.2 (inactive); in test [9] it was -0.889. For the same compound, the composite z-score in test [4] was 0.301 (inactive); in [10] it was -0.211.

For `Cc1ccc(F)cc1S(=O)(=O)N[C@@H]1CCN(Cc2ccc(CC(C)C)cc2)C1`, the z-score in test [1] was -0.367; in test [2], -17.2 (active); in test [3] it was -0.653 (inactive); in test [5], 0.294 (inactive); in test [6] it was -14.5 (active); in test [7], -20.3 (active). The z-score in [8] is -17.4 (active); in test [9] it was -1.89. For the same compound, the composite z-score in test [4] was -0.687 (inactive); in [10] it was -0.106.

On to `CCc1cc2c(nc1CC)CCN(CCC(C)=NO[C@@H](C)c1cc(-c3c(C)cc(C)cc3C)no1)C2`, for which the z-score in test [1] was -0.0169; in [2], -2.75 (inactive); in [3] it was -0.433 (inactive); in test [5] it was 0.903 (inactive); in test [6], 0.526 (inactive); in test [7], 0.416 (inactive). Besides, the z-score in test [8] is 0.566 (inactive); in test [9], 0.374. Besides, the composite z-score in test [4] is -0.0406 (inactive); in [10], 0.19.

With `C[C@@H]1CCC2C(=O)N(Cc3ccccc3)C[C@@H](O)CN2[C@H]1c1ccc(Br)cc1` (stereo not given in full), the z-score in test [1] was 0.644; in test [2], -5.68 (inactive); in [3], 0.726 (inactive); in test [5], 0.924 (inactive); in [6] it was -1.71 (inactive); in [7] it was 0.957 (inactive). Further, the z-score in test [8] was -1.25 (inactive); in test [9], 0.39. The composite z-score in test [4] is -1.3 (inactive); in [10], -0.0009.
